Measurements: PubChem BioAssay AID1851 (National Center for Advancing Translational Sciences (NCATS), 2009)
The whole screen tested about 16,000 compounds, of which about 5,800 (36%) were called active. Another 23% or so got no clear call; they are omitted. The list shows a part of the results. Values without a mark were called inactive. The call rests on the fitted dose curve; in most records, active means well fitted curve in the direction sought with a large enough effect; inconclusive means small, poorly fitted or top-dose-only effect, or effect the other way; inactive means no such curve, though single readings can be large or run the other way.

Target: Cytochrome P450 2C19 (Homo sapiens) (UniProt P33261)
Sequence (P33261 whole entry, looked up): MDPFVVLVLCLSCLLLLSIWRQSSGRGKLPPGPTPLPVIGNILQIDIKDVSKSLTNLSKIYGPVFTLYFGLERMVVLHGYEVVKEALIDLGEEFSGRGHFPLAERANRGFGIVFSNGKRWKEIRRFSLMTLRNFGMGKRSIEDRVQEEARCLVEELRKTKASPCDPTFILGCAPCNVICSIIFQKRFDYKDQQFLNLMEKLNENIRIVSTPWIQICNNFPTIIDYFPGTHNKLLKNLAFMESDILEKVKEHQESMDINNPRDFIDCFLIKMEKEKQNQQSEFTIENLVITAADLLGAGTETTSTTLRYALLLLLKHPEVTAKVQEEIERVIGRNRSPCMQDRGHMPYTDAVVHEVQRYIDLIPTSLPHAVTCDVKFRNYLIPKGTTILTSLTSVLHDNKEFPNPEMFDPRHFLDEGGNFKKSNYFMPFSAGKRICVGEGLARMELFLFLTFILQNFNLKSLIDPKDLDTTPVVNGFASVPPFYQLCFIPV
Assay: Cytochrome panel assay with activity outcomes
Conditions: recombinant CYP, pro-luciferin dealkylation, luminescence, p450-cyp2c19; series mostly up to 57.1 µM; activity, negative = inhibition: at the top concentration
On the % scale 0 is the no-effect control and ±100 the full control effect.

Compound | AC50 | activity, negative = inhibition
CCCCCNCc1cccc(Br)c1 | 11.2 µM (active) | 
Cc1ccc2c(c1)/C(=N/OC(=O)c1ccc(F)cc1)CCS2 |  | -3.53%
COC(=O)[C@@]1(Cc2ccccc2)[C@@H]2C(=CC(=O)[C@H]2CC(=O)C(=O)N(C)C)CN1C(=O)c1ccccc1 | inactive | 
CC1(C)SC(=S)N(NC(=O)Nc2ccccc2)C1N(O)C(=O)Nc1ccccc1 (stereo not given) | 14.1 µM (active) | 
NC(N)=N/N=C\c1ccc(O)c(C(=O)O)c1 |  | 16.2% [at 11.4 µM]
O=C1C2=CC[C@H]3C(=O)N(c4cccc(Oc5ccccc5)c4)C(=O)[C@@H]3[C@@H]2[C@H](O)[C@@H]2O[C@H]12 |  | 2.5% [at 11.4 µM]
CCNc1ncc2nc(-c3cc(F)cc(F)c3)c(=O)n(-c3ccc(OC)cc3)c2n1 |  | -5.14%
O=C1C(=O)N(Cc2ccc(Cl)c(Cl)c2)c2ccccc21 |  | -16.7%
CCc1c(C)nc2ncnn2c1NCCc1ccc(OC)cc1 | 3.55 µM (active) | 
COc1ccc(CCN2C(=NC(=O)CCC(=O)O)SC3CS(=O)(=O)CC32)cc1 (stereo not given) | 14.1 µM (active) | 
CCCCC(C=O)NC(=O)C(CC(C)C)NC(=O)OCc1ccccc1 (stereo not given) | 10 µM (active) | 
O=C(N/N=C/c1ccco1)c1ccc(Br)o1 |  | -25.5%
CCN(CCCNC(=O)CC(C(=O)N1CCc2ccccc21)n1ccnc1)c1ccccc1 (stereo not given) | 0.562 µM (active) | 
Cc1c(C(=O)NN2CCOCC2)nn(-c2ccc(Cl)cc2Cl)c1-c1ccc(I)cc1 | 7.94 µM (active) | 
CCOC(=O)C(C)Sc1ncc(OC)c(Sc2ccc(Cl)cc2)n1 (stereo not given) | 3.55 µM (active) | 
O=c1[nH][nH]c(C(F)(F)F)c1C=Nc1ccccc1 |  | -9.86%
C=CCCCCCCCCC(=O)Nc1c[nH]c(=O)[nH]c1=O |  | -4.48%
CC(C)[C@H](CO)Nc1nc(Nc2ccc(C(=O)O)c(Cl)c2)c2ncn(C(C)C)c2n1 |  | -34.9%
O=C1CCCN1CC(CN1CCOCC1)Sc1nnnn1-c1ccccc1 (stereo not given) | 14.1 µM (active) | 
C#CCOC(=O)Nc1ccc(=O)n(Cc2c(Cl)cccc2Cl)c1 | 1.58 µM (active) | 

Compound | AC50 | activity, negative = inhibition
CCOc1cccc2cc(C(N)=O)c(=NCc3ccccc3)oc12 | 10 µM (active) | 
Cc1cccc(Nc2ccccc2C(=O)O)c1C |  | 2.99% [at 25.6 µM]
Cc1ccc(C(=O)NCCCN2CCOCC2)cc1N1CCCC1=O |  | -14.7%
O=C1c2ccccc2CCC12N=NCC2c1ccc(Cl)cc1 (stereo not given) | 0.562 µM (active) | 
O=c1nc(N2CCOCC2)ccn1-c1nc(-c2ccccc2)oc1-c1ccccc1 |  | -22.4%
CN(C)CCCc1c2ccccc2nc2ccc(Cl)cc12 |  | 7.79% [at 11.4 µM]
COc1ccc(C(C(=O)NC2CCCC2)N(C(=O)c2snc(-c3ccc(F)cc3)c2N)c2ccc(F)cc2)cc1 (stereo not given) |  | -24.1%
O=S(=O)(c1ccccc1)c1cnn2c(C(F)(F)F)cc(-c3ccc(F)cc3)nc12 |  | -26.6%
CC(=O)c1ccc(N2CCC(c3cc(-c4ccc(Cl)cc4Cl)n[nH]3)CC2)c([N+](=O)[O-])c1 | 0.282 µM (active) | 
Cc1cc(CC(=O)O)n(C)c1C(=O)c1ccc(Cl)cc1 |  | -13.8% [at 25.6 µM]
Cc1ccc(S(=O)(=O)ON=C2CCN(S(=O)(=O)c3ccccc3)CC2)cc1 |  | -29%
NS(=O)(=O)c1ccc(N=Nc2cc3ccccc3c(C(=O)O)c2O)cc1 |  | -28.9% [at 11.4 µM]
COc1ccc2c(c1)C(=O)N(c1ccccc1)C(=O)C2 | 11.2 µM (active) | 
Cn1c(N)c(N=Nc2ccc(S(N)(=O)=O)cc2)c(=O)n(C)c1=O |  | 76% [at 11.4 µM]
O=C(O)[C@H]1C[C@H](C(=O)O)N1 |  | 29.8%
O=C(Cc1ccc(Br)cc1)Nc1ccccc1Sc1ccccc1 | 0.178 µM (active) | 
CCCCCCCNS(=O)(=O)c1cccc2c(Cl)cccc12 | 0.126 µM (active) | 
COc1cc(OC)cc(C(=O)NC(=S)NCCc2ccccc2)c1 | 2.51 µM (active) | 
CCOc1ccc(N2C(=O)C3C4C=CC(CC4)C3C2=O)c([N+](=O)[O-])c1 (stereo not given) | 3.98 µM (active) | 
NC[C@@H]1O[C@H](C23CC4CC(CC(C4)C2)C3)Cc2c1ccc(O)c2O |  | -13.6%

Compound | AC50 | activity, negative = inhibition
COc1ccc(OCCn2c(C)c(/C=N/n3cnnc3)c3ccccc32)cc1 | 0.355 µM (active) | 
c1ccc(Oc2cc(-c3ccccc3)ncn2)cc1 | 2.51 µM (active) | 
N#Cc1ccc(CN2CC3(CCN(C(=O)c4cccc(F)c4)CC3)C2)cc1 | 2 µM (active) | 
Cc1ccc(NC(=O)/C(=C\c2ccc3c(c2)OCO3)NC(=O)c2ccco2)cc1 |  | -26.4%
CCC/C=C(\CCC)C(NS(=O)(=O)c1ccc(C(F)(F)F)cc1)c1ccccc1 (stereo not given) | 0.398 µM (active) | 
COc1ccc2[nH]c3c(c2c1)CN(C)CC3 |  | -22.7%
O=C1[C@@H]2[C@H]3[C@H](O)[C@H](O)C/C(=N/OCc4ccccc4)[C@@H]3CC[C@H]2C(=O)N1c1ccc(F)cc1F |  | -20.4% [at 11.4 µM]
C=C(C)C1CC=C(C)/C(=N/NC(=O)c2ccc(NC(=O)c3cccc(C)c3)cc2)C1 (stereo not given) | 1.41 µM (active) | 
Cc1cc(C)nc(Nc2n[nH]c(COc3cccc4ccccc34)n2)n1 |  | -11.4%
S=c1[nH]nc(CSCc2ccccc2Cl)n1-c1ccccc1 | 0.708 µM (active) | 
Nc1ncnc2c1ncn2C1CCCC1 |  | 4.13%
CCN1CCCCC(=N/O)/C(=N/O)CCCC1 |  | 10.8% [at 11.4 µM]
O=c1c2ccccc2nnn1CSc1nnc(COc2ccc(Cl)cc2)n1Cc1ccco1 | 14.1 µM (active) | 
CC(=O)N[C@@H](CC(=O)O)C(=O)O |  | 26.4% [at 25.6 µM]
CC(C)(C)C(=O)NC(=S)NCCc1ccccc1 | 2.51 µM (active) | 
C[C@@H]1[C@H]2CC[C@@H]3[C@@H]4CC=C5C[C@@H](N(C)C)CC[C@]5(C)[C@@H]4CC[C@@]32CN1C |  | -42.1% [at 25.6 µM]
CC(C)Cn1c(-c2nn(C)cc2Cl)n[nH]c1=S | 15.8 µM (active) | 
COC(=O)c1ccccc1NC(=O)c1ccc(Cn2cc(Cl)cn2)o1 | 1.12 µM (active) | 
Cc1noc(C)c1-c1nccc(NCCN2CCOCC2)n1 |  | -26.3%
COc1ccc(NCc2nnc(SCc3ccccc3)n2-c2ccc(OC)cc2)cc1 | 3.98 µM (active) | 
